# Compound activity as filed in PubChem BioAssay.
# Rows were chosen to be rich in hits. Some 2.5% of all compounds tested hit in one or more screens of this group.
# HIV Env fusion: inhibitors of HIV-1 Env-driven cell-cell fusion, primary screen, HeLa-JRFL effector, CEM21 target cells, luciferase; inhibition, % at 12.3 µM; 360,000 tested, 1.1% active; AID 651610, 2012;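 active = mean replicate inhibition score of at least 50 and every replicate individually at or above 50; inconclusive = only one of the two criteria met; inactive = mean below 50 and not all replicates reaching 50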;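 also: 0% = plate neutral controls and 100% = maraviroc near 300 nM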
# FXN GAA850 act: FXN promoter activators, primary screen, cell-based, luciferase luminescence, HEK293 lucGAA850; HEK293 lucGAA850 FXN promoter luciferase reporter, 24 h; percent of 10 µM SAHA response; 360,000 tested, 0.56% active; activation, % at 6 µM;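 active = activation above the average of all compounds screened plus 3 SD, cutoff fixed separately per campaign, cut at about 7.5% in these data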;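 also: 0% = DMSO wells and 100% = 10 µM SAHA wells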
# F508del corr: F508del CFTR correction, initial screen, CFBE line, single point | CFBE cells, YFP halide quenching; stimulated with forskolin plus potentiator P3; % fluorescence drop versus neutral controls | activity (quench increase), % at 7.58 µM | 350,000 tested, 0.36% active | AID 720511, 2013;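 active = mean added fluorescence quench of at least 8% versus neutral control, with both replicates also reaching 8%; inconclusive = only one of the mean or replicate conditions met; inactive = mean below 8% and not both replicates reaching 8%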;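 also: cells transiently co-express mutant CFTR-F508del with the halide-sensitive YFP; corrector assay measuring rescue of mutant channel to the surface after 24 h compound exposure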
# EWS-Fli block: EWS/Fli-driven NR0B1 reporter inhibitors, primary screen, A673 cells, NR0B1 luciferase, luminescence, MLPCN library. AID 651661, 2012. viability-normalised. inhibition, % at 12.6 µM. 350,000 tested, 0.67% active;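 active = mean inhibition of at least 50% after viability correction, with every replicate also passing that limit; inconclusive = mean reaches 50% but only one of two replicates passes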;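 also: firefly luciferase signal divided by Alamar Blue viability fluorescence both relative to DMSO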
# PAX8 reporter: inhibitors of PAX8-driven TPO luciferase reporter, primary screen, RMG-I cells, single concentration; AID 652154, 2013; inhibition, % at 12.6 µM; SteadyGlo, 24 h; 360,000 tested, 1.2% active;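 active = mean replicate inhibition at least 60% with every replicate also reaching 60%; inconclusive = only one of the two criteria is met; inactive = mean below 60% and not all replicates reaching 60%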;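 also: luciferase light reporting Pax8 driven TPO promoter activity; plate controls were median of neutral control wells for no effect and mitoxantrone controls for full effect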
# The depositor's hits bear a star; ? = inconclusive; · = not tested or not shown; [ ] = another dose, or the depositor's remark.
SMILES,HIV Env fusion,FXN GAA850 act,F508del corr,EWS-Fli block,PAX8 reporter
COc1ccc(N2C(=O)C3C4c5ccccc5C(C=Nc5ccc(C)cc5C)(c5ccccc54)C3C2=O)cc1 (stereo not drawn),-45,-4,·,·,65*
N#Cc1ccc(-c2ccc([C@H]3[C@@H](CO)N4CCCCN(S(=O)(=O)c5ccccc5)C[C@@H]34)cc2)cc1,·,·,2,-13,-5
CCN(CC)C(=O)c1ncn2c1C(=O)N[C@H](C)C2,62*,·,-3,-6,-6
Cc1cc(C)c(S(=O)(=O)/N=C2\C=C(Nc3ccc(C(=O)O)cc3)C(=O)c3ccccc32)c(C)c1,73*,-4,-2,-37,?
CO[C@@H]1CC[C@H]2CCOc3ccc(C#N)cc3C(=O)N(C)CCCC(=O)N(C)C[C@H]1O2,19[16.7 µM],·,·,-6,-2
C[C@@H]1CN([C@@H](C)CO)C(=O)Cc2cc(NC(=O)Nc3ccc(C(F)(F)F)cc3)ccc2O[C@H]1CN(C)Cc1ccc(Oc2ccccc2)cc1,28[16.7 µM],·,0,6,94*
C[C@H]1CN([C@@H](C)CO)C(=O)c2cccc(NS(=O)(=O)c3cn(C)cn3)c2O[C@H]1CN(C)C,·,·,0,-4,-8
COc1ccc2c3c(n(C)c2c1)[C@H](CO)N(C(=O)NC(C)C)CC31CN(C(=O)NC(C)C)C1,-13[16.7 µM],·,-2,-3,·
C[C@H](CO)N1C[C@H](C)[C@H](CN(C)Cc2ccc3c(c2)OCO3)Oc2ccc(NS(=O)(=O)c3ccc(F)cc3)cc2C1=O,·,·,-1,26,19
CC(C)NC(=O)Nc1cccc2c1O[C@@H](CN(C)Cc1ccc(Cl)c(Cl)c1)[C@@H](C)CN([C@@H](C)CO)C2=O,8[16.7 µM],·,0,·,17
COc1ccccc1NC(=O)N1CCCCN2[C@H](C1)[C@H](c1ccc(-c3cccc(C#N)c3)cc1)[C@@H]2CO,·,·,-5,15,21
CC(=O)N1CCc2cc(S(=O)(=O)N3CCOCC3)ccc21,2,1,·,·,-20
COc1ccccc1CNC(=O)C[C@H]1C=C[C@H](NC(=O)CN(C)C)[C@H](CO)O1,·,·,0,·,·
COc1cc(/C=N/NC(N)=S)cc(Br)c1OCc1ccccc1F,41,-2,·,·,70*
Nc1ncc(Br)cc1S(=O)(=O)NCCC(=O)Nc1cccc(Cl)c1,59*,0,·,·,·
CC(C)(C)n1nnnc1C(c1cccnc1)N1CCN(C2CCCCC2)CC1 (stereo not drawn),65*,2,·,·,·
CC[N+](C)(C)CCN(Cc1ccc(Cl)cc1)c1ccccn1,-69,1,·,·,28
CC=Cc1ccc2n(c1=O)C[C@H]1[C@H](CO)[C@@H](C(=O)N3CCCCC3)[C@@H]2N1Cc1ccccn1 (mixture of isomers),3[16.7 µM],·,·,-7,8
O=C(C[C@@H]1CC[C@@H]2[C@H](COC[C@H](O)CN2CCc2ccccc2)O1)NCc1ccc(Oc2ccccc2)cc1,·,·,-2,13,33
CCC(=O)Nc1ccc2c(c1)OC[C@@H](C)N(C(C)=O)C[C@@H](C)[C@@H](OC)CN(C)C2=O,-57[16.7 µM],·,0,0,·
CCC(=O)N(C)C[C@H]1Oc2cc(-c3ccccc3)ccc2S(=O)(=O)N([C@H](C)CO)C[C@H]1C,4[16.7 µM],·,4,-5,·
COc1ccc(CN(C)C[C@H]2OCCCC[C@H](C)Oc3ccc(NC(=O)C4CCCCC4)cc3C(=O)N([C@@H](C)CO)C[C@H]2C)cc1,5[16.7 µM],·,2,·,3
C[C@@H]1CN([C@H](C)CO)C(=O)c2cc(NC(=O)Nc3ccc(C(F)(F)F)cc3)ccc2O[C@@H](C)CCCCO[C@H]1CN(C)Cc1ccccc1,66*[16.7 µM],·,4,77*,113*
CCc1ccc(C2=NNC(=Nc3cccc(S(=O)(=O)N(C)C)c3)SC2)cc1,80*,-6,·,36,104*
Cc1cccc(Oc2ccc(N)cc2)c1,-4,1,·,·,·
SMILES,HIV Env fusion,FXN GAA850 act,F508del corr,EWS-Fli block,PAX8 reporter
Cc1ccc2nc(-c3ccc(NC(=O)CCS(=O)(=O)c4ccccc4)cc3)sc2c1,-153,-3,2,70*,38
Cc1ccc2c(c1)[C@H]1[C@H](CO2)[C@H](c2ccccc2)[C@]2(C)C(=O)Nc3cc(Cl)ccc3C(=O)N12,·,-11,·,·,·
CC(C)(C)c1ccc(C(=O)CCCSC2=C(C#N)C(c3ccco3)C3=C(CCCC3=O)N2)cc1 (stereo not drawn),79*,0,·,·,31
C[C@H](CO)N1C[C@H](C)[C@H](CN(C)C(=O)Nc2ccccc2)Oc2ccc(NC(=O)Nc3ccc(C(F)(F)F)cc3)cc2C1=O,·,·,2,0,74*
Nc1ccc(C#Cc2ccc3c(=O)c4ccccc4oc3c2)cc1,-46,2,2,-33,-98
Cc1ccc(S(=O)(=O)c2ncccc2[N+](=O)[O-])cc1,-13,-6,4,23,109*
COc1ccc(S(=O)(=O)N(C)C[C@@H]2Oc3ccc(NC(=O)CCCCCC(=O)Nc4ccccc4N)cc3CC(=O)N([C@@H](C)CO)C[C@H]2C)cc1,8[16.7 µM],·,1,16,-29
CCN(CC)c1ccc(NC(=O)CCCCC(=O)Nc2ccc(N(CC)CC)cc2)cc1,61*,-8,0,?,1
COCC(=O)N1CC2(C1)[C@H](c1ccc(-c3ccccc3)cc1)[C@@H](CO)N2C(C)=O,·,·,-5,6,·
C[C@@H]1CCCCO[C@@H](CN(C)Cc2ccc(C(F)(F)F)cc2)[C@H](C)CN([C@H](C)CO)C(=O)c2cc(NC(=O)C3CCCCC3)ccc2O1,71*[16.7 µM],·,1,18,11
CC1(Cc2ccc(F)cc2)C(=O)Nc2c(Cl)ccc(Cl)c21 (stereo not drawn),22,0,8.8*,-3,·
CC(C)(C)c1ccc(C2CC2C(=O)N/N=C\c2ccc[nH]2)cc1 (stereo not drawn),98*,-8,4,62*,53
O=C(NCC(c1cccs1)N1CCOCC1)c1cc(F)cc(F)c1 (stereo not drawn),26,-5,2,53*,13
CCOC(=O)CSC1=C(C#N)C(c2ccc(C)s2)CC(=O)N1 (stereo not drawn),·,1,8.6*,27,·
C#CCN(C)CCCOc1ccc(Cl)cc1Cl,-20,2,8.9*,-26,-13
O=C(Nc1ccc(F)cc1)N[C@@H]1CC[C@H](CC(=O)N2CCOCC2)O[C@H]1CO,-8[16.7 µM],·,-1,-4,-1
Cc1nn(C)c(C)c1/C=N/NC(=O)C(C)(C)Oc1ccc(Cl)cc1,·,0,-4,4,·
CCC(=O)N1[C@H](CO)[C@H](c2ccccc2-c2cccc(C)c2)[C@@H]1C#N,·,·,0,-3,-2
Cc1ccc(C)c(NC(=O)CCC(=O)N/N=C/c2ccc[nH]2)c1,6,-1,·,·,·
Cc1ccccc1S(=O)(=O)N1CC[C@@H]2[C@H](CO)Nc3ccc(-c4ccccc4)cc3[C@@H]21,·,·,-2,-11,11
COc1ccccc1CNC(=O)C[C@@H]1CC[C@H]2[C@@H](COC[C@H](O)CN2Cc2ccc3c(c2)OCO3)O1,5[16.7 µM],·,0,-1,4
